Assay results published in PubChem BioAssay AID485270 (The Scripps Research Institute Molecular Screening Center, 2010).
Among all 330,000 compounds or so, about 5,800 (1.8%) were called active. What follows is part of a selection rich in actives, with near analogues and random picks from the rest. A number with no mark means an inactive call. No stated cut-off is given here; in the data, active means inhibition mostly above about 38% (no sharp cut-off); inactive means mostly below about 40%.

biological target: Orexin/Hypocretin receptor type 1 (Homo sapiens) (UniProt O43613); assay: antagonists of human orexin 1 receptor (OX1R) (AID 485270); conditions: OX1R-expressing cells, FRET antagonist read-out; at 6.6 µM; hits give high values;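 further: 0% = agonist challenge alone and 100% = reference antagonist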
Sequence (O43613 whole entry, looked up): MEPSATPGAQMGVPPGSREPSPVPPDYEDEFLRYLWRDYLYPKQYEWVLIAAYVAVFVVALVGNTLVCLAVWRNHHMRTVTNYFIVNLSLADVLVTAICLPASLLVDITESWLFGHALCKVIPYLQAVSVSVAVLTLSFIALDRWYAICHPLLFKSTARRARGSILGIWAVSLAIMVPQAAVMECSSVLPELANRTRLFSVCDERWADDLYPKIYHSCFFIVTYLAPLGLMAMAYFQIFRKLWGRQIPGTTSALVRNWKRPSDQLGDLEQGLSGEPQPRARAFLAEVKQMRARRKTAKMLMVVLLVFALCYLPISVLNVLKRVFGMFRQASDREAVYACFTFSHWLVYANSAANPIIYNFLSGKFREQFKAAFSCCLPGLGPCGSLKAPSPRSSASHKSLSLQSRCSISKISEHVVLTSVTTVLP

SMILES | inhibition
Cc1ccc(-n2c(C)cc(C(=O)CSc3nnc4ccccn34)c2C)cc1 | 12.3%
Cc1cccc(NS(=O)(=O)c2ccc(C)c(C(N)=O)c2)c1 | 19.2%
COc1cccc(NC(=O)CN(C)C(=O)Cc2ccc(Cl)cc2Cl)c1 | 17.8%
CCCOc1ccc(Cn2c(O)cc(=O)[nH]c2=O)cc1 | 6.66%
CC(=O)c1cccc(OCC(=O)OCC(=O)Nc2cc(S(=O)(=O)N3CCCCC3)ccc2C)c1 | 9.5%
COc1cccc(/C=N/NC(=O)c2[nH]nc3c2CCc2ccccc2-3)c1O | 75.7% (active)
Cc1ccc(CNC(=O)Cn2cnc3c(NCc4ccccc4)ncnc32)o1 | 13.2%
CC1O[C@@H](OC2C(O)C(C)O[C@H](OC(=O)[C@]34CCC(C)(C)C[C@H]3C3=CCC5[C@@]6(C)CC(O)C(O[C@@H]7OC(CO)C(O)[C@@H](O)[C@@H]7O)[C@@](C)(C(=O)O)C6CC[C@@]5(C)[C@]3(CO)CC4)C2O[C@H]2OC(C)[C@@H](O[C@@H]3OCC(O[C@@H]4OC(CO)C(O)[C@H](O)C4O)[C@@H](O)[C@@H]3O)[C@H](O)C2O)C(O)C(O)C1O (stereo partly drawn) | 10.6%
Cc1noc(C)c1NC(=O)Nc1ccc2c(c1)C(=O)N([C@H](C)CO)C[C@H](C)[C@@H](CN(C)C(=O)Nc1ccc(C(F)(F)F)cc1)O2 | 7.42%
CC[C@]1(C(=O)OC)[C@H]2C(=O)N(Cc3ccccc3)C(=O)[C@H]2[C@H]2CN=C(SCc3ccccc3)N21 | 9.69%
Cc1cccc(-c2nc3ccc(C(=O)NCCN4CCN(C)CC4)cc3nc2-c2cccc(C)c2)c1 | 17.7%
Nc1ncnc2c1ncn2[C@@H]1O[C@H](CNS(=O)(=O)c2ccc(-c3ccno3)s2)[C@@H](O)[C@H]1O | 6.23%
COc1ccc(Cl)cc1NC(=O)COC(=O)c1ccc(Br)o1 | 5.94%
O=C(Oc1ccc(Br)cc1C(=S)N1CCOCC1)c1cccc([N+](=O)[O-])c1 | 18.1%
O=C1COc2ccc(C(=O)COC(=O)CCOc3ccccc3)cc2N1 | 4.75%
O=C(N/N=C/c1c(Cl)[nH]c2ccccc12)c1sc2ccccc2c1Cl | 100% (active)
C=CC[C@@H](CC(=O)N[C@H](CO)Cc1ccccc1)C(=O)N[C@H](C)COC(=O)[C@@H](CC=C)Cc1ccc(F)cc1 | 20.2%
COc1ccccc1N(CC(=O)Nc1ccc(C)cc1Cl)S(=O)(=O)c1cccs1 | 9.45%
Cc1ccc(S(=O)(=O)N2CCN(C(=O)COC(=O)CNC(=O)c3ccc(C(C)(C)C)cc3)CC2)c(C)c1 | 1.85%
O=C(C[C@H]1C[C@H](C(=O)N2CCOCC2)[C@@]2(CCC3CCCC3)c3[nH]c4ccc(Cl)cc4c3CCN2C1=O)NCc1ccco1 | 14.4%
O=C1COc2ccc(C(=O)COC(=O)c3ccccc3Cl)cc2N1 | 8.89%
CC(NC(=O)c1ccccc1SCC(=O)N1CCCC1)c1ccccc1 (stereo not drawn) | 6.4%

SMILES | inhibition
Cc1noc(C)c1S(=O)(=O)N(C)C[C@H]1Oc2ccc(NC(=O)C3CCCCC3)cc2C(=O)N([C@H](C)CO)C[C@@H]1C | 3.64%
CCn1c(C)nc2c1C(=O)c1ccccc1C2=O | 99.7% (active)
COC(=O)N/N=C/c1ccc(/C=N/NC(=O)OC)cc1 | 48.6%
Cc1cccc(NS(=O)(=O)c2ccc(C)c(C(=O)NCc3cccnc3)c2)c1 | 6.94%
CCn1c(O)c2ccc(C(=O)N=NC(=O)c3cccnc3)cc2c1O | 52.5% (active)
Cc1ccc(OCc2cc(C(=O)N(C)CCc3ccccc3)no2)cc1C | 27.7%
O=C(COc1ccc(F)cc1Br)NCC1COc2ccccc2O1 (stereo not drawn) | 7.79%
COc1cccc(C(=O)NC(=O)Nc2nc(C)cc(C(F)(F)F)n2)c1 | 64.4% (active)
COc1ccc(CN2C(CC(=O)Nc3cccnc3)c3ccc(C(F)(F)F)cc3S2(=O)=O)cc1 (stereo not drawn) | 12.3%
Cc1ccccc1-n1nnc2c(=O)oc3ccccc3c21 | 51.9% (active)
O=C(CN1C(=O)NC2(CCCC2)C1=O)Nc1cc(C(F)(F)F)ccc1N1CCOCC1 | 6.5%
Cc1noc(C)c1S(=O)(=O)N(CC(=O)Nc1ccc2c(c1)OCCO2)c1ccc(C(C)C)cc1 | 23.3%
COc1ccccc1-c1nnc(-c2ccc(F)cc2)o1 | 4.73%
Cc1ccc(C(=O)Nc2ccc3c(c2)OCCO3)cc1S(=O)(=O)N1CCOCC1 | 1.11%
COc1cccc2cc(C(N)=O)/c(=N\NC(=O)c3ccccc3)oc12 | 5.27%
O=C1OCCN1C(=O)[C@H]1[C@H](c2ccc(Cl)cc2)C(c2cccc(Cl)c2)=NN1c1ccc(Br)cc1 | -1.81%
Nc1nc(-c2sc3nc4c(cc3c2N)CCCC4)nc(N2CCOCC2)n1 | 95.8% (active)
O=C(NCCc1ccco1)c1ccc(OCc2cn3ccccc3n2)cc1 | 8.69%
O=C1N[C@H](Cc2c[nH]c3ccccc23)COC(=O)[C@H](Cc2ccc(F)cc2)C/C=C\C[C@H]1CC(=O)N(CCO)Cc1ccccc1 | -2.83%
CC(C)(C)OC(=O)CNC(=O)c1[nH]cnc1C(=O)N[C@@H](CCCCN)C(=O)OC(C)(C)C | 10.9%
O=C1OC[C@@H]2CCCN2C(=O)[C@H](CC(=O)N(CCO)Cc2ccccc2)C/C=C\CC[C@@H]1Cc1ccc(F)cc1 | 4.88%
CC(C)(C)OC(=O)C[C@@H]1C/C=C\C[C@@H](CC(=O)N[C@H](CO)Cc2ccccc2)C(=O)NC[C@@H](c2ccccc2)OC1=O | 8.95%

SMILES | inhibition
CCCCNC(=O)C(C)N(CCN(C)C)C(=O)CCCN1C(=O)NC(c2ccc(Cl)cc2)C(C(=O)OCc2ccccc2)=C1C (stereo not drawn) | 13.9%
C=CC[C@H](CC(=O)N(CCO)Cc1ccccc1)C(=O)N[C@@H](COC(=O)[C@@H](CC=C)Cc1ccc(F)cc1)Cc1ccccc1 | 10.8%
CC(NC(=O)c1ccccc1C(=O)O)c1ccc(-n2ccnc2)cc1 (stereo not drawn) | 14.7%
COc1ccccc1N1CC(C(=O)Nc2ccc(S(=O)(=O)N3CCOCC3)cc2)CC1=O (stereo not drawn) | 91.1% (active)
COc1ccc(/C(O)=C2/C(=O)C(=O)N(CCCN(C)C)C2c2ccccc2)cc1OC (stereo not drawn) | 4.51%
CC1CN(C(=O)c2ccc([N+](=O)[O-])s2)CC(C)O1 (stereo not drawn) | 49.6% (active)
C#CCOCCOCCOCCNc1nc(N2CCN(C(=O)[C@H](CCCN=C(N)N)n3cc(C(N)[C@@H](C)CC)nn3)CC2)nc(N2CCN(C(=O)[C@H](CO)n3cc([C@@H](N)C(C)C)nn3)CC2)n1 (stereo partly drawn) | 1.49%
O=C(NCCC1=CCCCC1)c1ccc(-n2cncn2)cc1 | 2.77%
COc1ccccc1C(=O)NCC(=O)OCC(=O)NNC(=O)c1ccc(Br)cc1 | 2.31%
NC(=O)Nc1ccc(C(=O)OCC(=O)NC2CCCc3ccccc32)cc1 (stereo not drawn) | 19.8%
COc1ccc(CNc2nc(NCc3ccc(OC)cc3)c3ncn(C4CCCC4)c3n2)cc1 | 15.3%
O=C(Nc1ccccc1)N1CCN(C(=O)Nc2ccccc2)CC1 | 7.94%
CN(C(=O)CSc1cccc[n+]1[O-])C1CCCCC1 | 1.33%
COc1cc(OC)c2c(-c3cccc(-c4cccc(N)c4)c3)cc(=O)oc2c1 | 7.11%
Cc1cccc(-c2noc(-c3ccc(F)cc3)n2)c1 | 1.69%
COc1ccccc1/C=N/Nc1nc(C)c(C(C)=O)s1 | 13.4%
CCN1C[C@@H]2[C@@H]3C(=O)N(Cc4ccccc4)C(=O)[C@@H]3[C@](Cc3ccccc3)(C(=O)OC)N2C1=NC1CCCCC1 | 5.88%
COc1cccc(/C=C2\C=C(c3ccc(C)cc3)OC2=O)c1OC(C)=O | -6.31%
C[N+](C)(CCCCCC[N+](C)(C)CCCN1C(=O)c2cccc3cccc(c23)C1=O)CCCN1C(=O)c2cccc3cccc(c23)C1=O | 68.8% (active)
Cc1ccc([C@@H]2CC=C(C(=O)O)[C@H](c3cccc(Cl)c3)N2S(=O)(=O)c2ccc(C)cc2)cc1 | 82.9% (active)
COC(=O)c1ccc(NC(=O)Nc2ccc(C)cc2)cc1 | 15.3%
COc1ccc(CCNC(=O)COC(=O)Cc2ccccc2F)cc1 | 2.3%

SMILES | inhibition
O=C(c1ccc(S(=O)(=O)NCc2ccco2)cc1)N1CCN(c2ccccc2)CC1 | 11.5%
Cc1ccc(S(=O)(=O)N(C)c2ccc(OCC(=O)OCc3ccc(C#N)cc3)cc2)cc1 | 5.89%
COc1ccc(CNC(=O)COC(=O)c2sccc2C)cc1OC | 3.49%
Cc1ccc(NC(=O)CSc2nn3c(=O)c(C)nnc3s2)cc1Cl | 53.8% (active)
CCOC(=O)c1ccc(NNC(C)=O)c([N+](=O)[O-])c1 | 26.7%
Cc1cc(NC(=O)COC(=O)/C=C/c2ccc(C)o2)no1 | 1.38%
Cc1cc(C(=O)NC2CCCc3c2cnn3-c2cccc(C)c2C)c(C)o1 (stereo not drawn) | 81% (active)
CCOc1ccc(/C=N/NC(N)=S)cc1 | 27.9%
COc1ccccc1NC(=O)COC(=O)c1ccccc1SCC(=O)N1CCCC1 | 23.9%
O=C(O)c1ccc(NS(=O)(=O)c2ccc3c(c2)C(=O)c2cc(S(=O)(=O)Nc4ccc(C(=O)O)cc4)ccc2-3)cc1 | 18.6%
COC(=O)c1sccc1NC(=O)CSc1ccccc1NS(=O)(=O)c1cc(Cl)ccc1Cl | 60.7% (active)
Cc1ccc(C2(C)NC(=O)N(CC(=O)N3CC(=O)Nc4ccccc43)C2=O)cc1 (stereo not drawn) | 2.94%
Cc1ccc(S(=O)(=O)NCC(=O)NNC(=O)c2ccc(Br)cc2)cc1C | 15.8%
O=C(O)C(NS(=O)(=O)c1cccc2nsnc12)c1ccccc1 (stereo not drawn) | 40.5%
CCOC(=O)CSc1nc(C)cc2c1C(=O)OC2 | 5.73%
COc1ccc(-c2noc(CCC(=O)N3CCN(c4cccc(C)c4)CC3)n2)cc1 | 7.06%
Cc1ccc(-c2cccc([C@H]3[C@@H]4C=CC[C@@H](C)[C@@H]4C(=O)N3Cc3ccccc3)c2)cc1 | 5.7%
COc1ccc(NC(=O)CSc2nnc(-c3cccs3)n2Cc2ccco2)cc1OC | 41.6% (active)
Cc1cccc(-c2nnc(SCC(=O)O)n2Cc2ccccc2)c1 | -2.09%
COc1ccc(C(CNC(=O)c2ccc(S(=O)(=O)Nc3ccccc3C)cc2)N2CCOCC2)cc1 (stereo not drawn) | 8.1%
Cc1cc(NC(=O)CSc2ncc(C(F)(F)F)cc2Cl)no1 | 0.5%
CCn1c(Cc2cccs2)nnc1SCC(=O)c1ccc(C)cc1 | 14.7%
